In the library only some 9.5% were active in any assay of this set; here they are far more common.
Tau fluor counter: counter-screen for tau fibril formation inhibitors. tau K18 P301L Alexa594 fluorescence, heparin fibrillization. Potency, µM (titrated, usually from 57.7 µM), for inactives: at the highest dose activity change, negative = decrease. actives 0.93% (n = 280,000). AID 1463; further: nearly all actives have a fitted effect of over 55% in size
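Human tau K18 P301L (15 uM unlabeled, 0.24 uM Alexa 594-labeled) in 100 mM sodium acetate pH 7 with 20 uM heparin, 6 hr at 37 C. ThT 30 uM added, 1 hr ambient; Alexa 594 FP and total fluorescence read at 555/632 nm.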
ALDH1A1 block: blocks purified human ALDH1A1 activity; P00352; Purified ALDH1A1, NADH fluorescence, propionaldehyde substrate; Potency, µM (series often up to 75.3 µM), without a hit: top-dose activity, negative = inhibition, most hits filed as inhibitors; actives 7.3% (n = 220,000); active means well fitted inhibition curve with a large enough effect, not every such curve was filed as active; inconclusive means small, poorly fitted or top-dose-only effect, or another doubt; inactive means no such curve, though single readings can be large or run the other way;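 further: plate controls were no enzyme wells and a reference inhibitor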
NPSR antagonist: antagonists of human neuropeptide S receptor cAMP signaling; Potency, µM (doses to about 38.3 µM), for the others: at the top dose activity change, negative = inhibition, most hits filed as inhibitors; AID 1461; Q6W5P4; CHO-NPSR cells, cAMP TR-FRET, antagonist mode; actives 1% (n = 220,000); further: nearly all actives have a fitted effect of over 50% in size
Target sequence (Q6W5P4 whole entry, looked up): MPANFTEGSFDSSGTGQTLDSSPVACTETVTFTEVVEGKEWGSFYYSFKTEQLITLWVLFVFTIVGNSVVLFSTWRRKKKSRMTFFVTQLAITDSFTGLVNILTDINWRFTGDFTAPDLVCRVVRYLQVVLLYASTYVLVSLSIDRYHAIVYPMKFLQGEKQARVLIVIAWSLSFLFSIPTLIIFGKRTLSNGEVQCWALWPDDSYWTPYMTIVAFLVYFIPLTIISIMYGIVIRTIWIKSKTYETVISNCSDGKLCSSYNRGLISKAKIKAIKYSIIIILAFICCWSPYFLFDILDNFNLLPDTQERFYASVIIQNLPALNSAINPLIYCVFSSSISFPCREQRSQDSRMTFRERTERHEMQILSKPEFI
Tau ThT inhib: tau fibrillization inhibition (ThT binding); P10636; recombinant tau K18 P301L (four-repeat tau fragment), heparin-induced fibrillization, ThT fluorescence; Potency, µM (top dose mostly 57.4 µM), for inactives: at the highest dose activity, negative = inhibition, usual class: inhibitors; actives 2.1% (n = 270,000); AID 1460; further: nearly all actives have a fitted effect of over 55% in size
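Heparin-induced (20 uM) aggregation of recombinant human K18 P301L tau, 15 uM unlabeled with 0.24 uM labeled, pH 7 acetate buffer, 6 hr at 37 C with compound. Fibrils quantified by 30 uM ThT fluorescence after 1 hr ambient incubation.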
HPGD inh: blocks human HPGD enzyme activity | AID 894 | purified HPGD, NADH fluorescence kinetic, PGE2 substrate | actives 4.3% (n = 150,000) | Potency, µM, for inactives: top-dose activity change, negative = inhibition, most hits filed as inhibitors; active means well fitted inhibition curve with a large enough effect, not every such curve was filed as active; inconclusive means small, poorly fitted or top-dose-only effect, or another doubt; inactive means no such curve, though single readings can be large or run the other way
Target sequence (P15428 whole entry, looked up): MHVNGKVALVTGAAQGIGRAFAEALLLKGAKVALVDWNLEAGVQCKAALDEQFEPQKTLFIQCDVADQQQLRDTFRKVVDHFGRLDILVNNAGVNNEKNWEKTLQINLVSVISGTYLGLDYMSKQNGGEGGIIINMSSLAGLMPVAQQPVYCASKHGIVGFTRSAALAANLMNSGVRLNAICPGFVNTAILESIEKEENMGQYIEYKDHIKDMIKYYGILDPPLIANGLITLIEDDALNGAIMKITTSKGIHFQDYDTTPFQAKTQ
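NADH formation kinetics: reaction with 30 uM PGE2 and 1 mM NAD+ (final), 20 nM enzyme, Tris-HCl pH 8 with Tween 20, after 15 min compound preincubation at room temperature. Fluorescence change, last versus first of five reads.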
Tau FP inhib: blocks human tau fibril formation measured by polarization; P10636; K18 P301L tau heparin fibrillization, Alexa594 FP, 6 h; Potency, µM (series often up to 57.7 µM), without a hit: at the top dose activity, negative = inhibition, hits mostly inhibitors; actives 0.39% (n = 280,000); further: nearly all actives have a fitted effect of over 55% in size
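Recombinant K18 P301L […], labeled with Alexa 594 at 0.24 uM over 15 uM unlabeled; heparin inducer 20 uM final; 37 C, 6 hr; FP endpoint.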
The depositor's hits bear a star; ? = inconclusive; . = no result shown; [ ] = dose if it differs, or a comment. Unless noted, the call rests on the fitted dose curve; in most records, active means well fitted curve in the direction sought with a large enough effect; inconclusive means small, poorly fitted or top-dose-only effect, or another doubt; inactive means no such curve, though single readings can be large; an effect the other way counts as inactive or inconclusive. Unless noted, on the % scale 0 is the no-effect control and ±100 the full control effect; potency means the concentration at half of the fitted maximal effect.

SMILES | Tau fluor counter | ALDH1A1 block | NPSR antagonist | Tau ThT inhib | HPGD inh | Tau FP inhib
Cc1cc(C)c(NC(=O)Cn2c(=O)n(Cc3ccco3)c(=O)c3ccc(C(=O)NC4CCCC4)cc32)c(C)c1 | 0% | . | . | 5% | . | -11%
O=C1C(=Cc2ccco2)C(=O)c2ccccc21 | ? | 13µM* | -12% | 13µM* | -24% | ?
CCOc1cc(C(=O)Nc2ccc3c(c2)n(C)c(=O)c(=O)n3C)cc(OCC)c1OCC | -18% | . | . | -17% | . | -1%
CCc1cc2ccc(C)cc2nc1SCC(=O)N1CCN(C(=O)c2ccco2)CC1 | -3% | 10µM* | -28%[46.1 µM] | ? | ? | 0%
COC(=O)COc1ccc(S(=O)(=O)N2CCN(c3ccc(F)cc3)CC2)cc1 | -23% | 16% | -17%[46.1 µM] | -13% | -10% | ?
Cc1cc(C)n(-c2nc3ccccc3nc2Nc2cccc(C)c2C)n1 | -26% | . | . | -3% | . | -11%
CC(C)CCNC(=O)c1ccc2c(SCC(=O)O)c3c(nc2c1)CCC3 | 3% | . | 0% | . | . | 3%
CCCc1ccc(C2Sc3ccccc3NC3=C2C(=O)c2ccccc23)cc1 (stereo unspecified) | 3.2µM*[quencher] | . | . | ? | . | ?
CSc1cccc(NC(=S)NCCCN2CCN(c3ccc(F)cc3)CC2)c1 | ? | 3% | -31% | ? | . | -10%
CO[C@]12C[C@@H](COC(=O)c3cncc(Br)c3)CN(C)[C@@H]1Cc1cn(C)c3cccc2c13 | -9% | 7% | . | ? | 0% | -2%
O=C(/C=C/c1ccc2c(c1)OCO2)c1ccccc1 | 3% | 8% | . | -9% | -10% | 6%
CCCCCCCC#Cc1ccccc1C(NC(=O)OC)C(C(=O)OC)C(=O)OC (stereo unspecified) | -18%[11.6 µM] | 12%[13.5 µM] | . | -13%[11.5 µM] | . | 1%[11.6 µM]
C=CCc1ccccc1OC[C@H](O)CNC(C)C | . | 12%[20.9 µM] | . | . | -6% | .
CC(=O)O[C@H]1CC2(C)[C@@H](C[C@@H](O)[C@H]3[C@@]4(C)CC[C@@H](O)[C@@H](C)[C@@H]4CC[C@@]32C)C1=C(CCC=C(C)C)C(=O)O (stereo partly specified) | 1% | 1% | -18%[46.1 µM] | ? | -6% | ?
CC(C)(C)Cc1nnc(NS(=O)(=O)c2ccc(F)cc2)s1 | -3% | ? | -17%[46.1 µM] | -11% | ? | 1%
O=C1[C@@H]2C(c3cccnc3)=NO[C@@H]2C(=O)N1c1ccc2ccccc2c1 | -12% | 1.6µM* | -30% | ? | . | 9%
Cc1cccc(NC(=O)Cn2c(=O)n(CCc3c[nH]c4ccccc34)c(=O)c3cccnc32)c1 | 11µM*[quencher] | ? | -11% | -13% | -11% | -7%
COc1cc(/C=C/C(=O)NC(C)(C)C)ccc1OCc1ccccc1 | -6% | ? | 8% | -11% | ? | 6%
CCOC(=O)c1c(C)oc2c1c(C=NCCC(=O)O)c(O)c1ccccc12 | 3% | ? | -17% | 3% | . | 6%
Cc1ccc(Nc2nnc(SCC(=O)Nc3cccc(S(=O)(=O)N4CCCCC4)c3)s2)cc1 | 7.9µM*[quencher] | -5% | 7% | -1% | -12% | -13%
NS(=O)(=O)c1ccc(O)c(NC(=O)c2ccc([N+](=O)[O-])o2)c1 | -18% | 2.5µM* | 12% | 25µM* | . | 18µM*
CC1=C(c2ccc(C)cc2)S(=O)(=O)NC1=NCCCN1CCN(c2ccccc2F)CC1 | -2% | . | . | 5% | . | -6%
COc1ccc2c(c1)Cc1sc(NC(=O)c3cccc(F)c3)nc1-2 | ? | . | . | 3.2µM* | . | -9%
Cc1ccc(C(CC(=O)N2CCCC2)c2ccccc2)c(O)c1C (stereo unspecified) | -14% | 6% | -26%[46.1 µM] | -5% | 7.9µM* | -5%
CCOc1ccc(C(=O)/C=C/c2cn(CC(O)CN3CCc4ccccc43)c3ccccc23)cc1 (stereo unspecified) | ? | . | . | ? | . | 11%
SMILES | Tau fluor counter | ALDH1A1 block | NPSR antagonist | Tau ThT inhib | HPGD inh | Tau FP inhib
O=C(O)C1Nc2c(O)cccc2C2C=CCC12 (stereo unspecified) | ? | -3% | -7%[46.1 µM] | 13µM* | -29% | ?
COCc1c(C(=O)NC2CCCCCC2)oc2ccccc12 | -5% | 11µM* | -16% | -12% | . | -2%
COc1ccc(C)cc1-n1nnnc1SCn1nnc2ccccc2c1=O | 1% | 18µM* | -14%[46.1 µM] | -3% | -15% | -3%
CCOC(=O)c1c(C)[nH]c(C(=O)CSc2nnc(-c3cccs3)n2Cc2ccccc2)c1C | -7% | -1% | -20%[46.1 µM] | -15% | -19% | 2%
O=C(CN1CCN(S(=O)(=O)c2ccccc2F)CC1)Nc1ccccc1C(=O)c1ccccc1 | -20% | 2.8µM* | -52% | -5% | . | 9%
O=C1c2ccccc2C2=Nc3ccccc3SC(c3cccc(F)c3)C12 (stereo unspecified) | 13µM*[quencher] | -11% | ? | 13µM* | -11% | ?
Clc1ccc(-c2nnc3n2CCCC3)cc1Cl | 0% | -5% | 9%[46.1 µM] | -4% | 32µM* | 3%
Cc1cc([N+](=O)[O-])cc(/C=N/n2c(C)nc3ccccc3c2=O)c1O | -14% | . | -17% | ? | . | 12%
CCCCCCCOC(=O)c1ccc(OC(=O)c2cccnc2)cc1 | 11% | ? | -5%[46.1 µM] | 5% | 22µM* | ?
Cc1ccc2[nH]c(=O)c(CN(Cc3ccccc3)Cc3nnnn3C3CCCC3)cc2c1 | -25% | 14µM* | ? | ? | -8% | 7%
CCc1c(C)[nH]n(-c2nc(-c3ccccc3)cs2)c1=O | -16% | ? | -21% | ? | . | -5%
COc1ccc(C2CC(c3ccccc3)=NN2C(=S)Nc2ccccc2)cc1 (stereo unspecified) | -15% | -13% | -24% | 4% | . | -12%
CC1=C(n2nnc([N+](=O)[O-])n2)C(c2cccnc2)C(C#N)=C(N)O1 (stereo unspecified) | -12% | 1.1µM* | 16% | ? | -8% | -18%
C=CCN1C(=O)/C(=N/n2cnnc2)c2ccccc21 | -10% | 0.063µM* | -4%[46.1 µM] | ? | -6% | -3%
O=C1[C@H]2[C@H]3[C@H](O)[C@H](O)C/C(=N/OCc4ccccc4)[C@H]3CC[C@@H]2C(=O)N1c1cccc(Oc2ccccc2)c1 | -22%[11.6 µM] | 2%[13.5 µM] | . | -14%[11.5 µM] | . | 3%[11.6 µM]
CC1CCC(C(=O)O)NC1c1cccc(N2CCOCC2)c1 (stereo unspecified) | -6%[11.6 µM] | -3%[13.5 µM] | . | 0%[11.5 µM] | . | -6%[11.6 µM]
S=C(NCCc1c[nH]c2ccccc12)NC1CC1 | -16% | 3% | -2% | ? | . | 4%
CCOc1ccc(NC2=NCC(=O)N2CCc2ccccc2)cc1 | -6% | 25µM* | ? | 4% | -12% | -13%
COc1ccc(NC(=O)c2nn(C34CC5CC(CC(C5)C3)C4)cc2[N+](=O)[O-])cc1 | -20% | 0.28µM* | -35% | -2% | -8% | 14%
c1cncc(-c2nc(N3CCCCCC3)c3ccccc3n2)c1 | -10% | 1.4µM* | ? | ? | -20% | -7%
O=C(CCC1CCCCC1)NCc1ccccn1 | 3% | 4% | 17% | 5% | 32µM* | 0%
COc1cccc(CNC(=O)CN2C(=O)COc3ccc(S(=O)(=O)N4CCOCC4)cc32)c1 | -3% | . | . | 1% | . | -1%
CC1(C)N=C(SCc2ccc(Cl)cc2)c2ccccc2N1 | 10µM*[quencher] | . | . | ? | . | -11%
